Assay [1] is described as follows: inhibitors of TNFa-induced NFkB p65 translocation, primary screen, imaging, HUVEC, MLSMR starter and 10KST1 sets (AID 438;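 active = inhibition above 20% together with a positive visual image hit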;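 also: compound added about 3h40 before a 20 min TNFalpha stimulation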;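 as to inhibition: signal is the nuclear over cytoplasmic p65 intensity ratio per well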). The note with it: HUVEC TNFa-induced p65 nuclear translocation; cell count: measured here: nuclei count (cytotoxicity indicator), at 2.08 µM; inhibition: at 2 µM, stronger effect = higher value, 0% TNFa-plus-vehicle, 100% no-TNFa wells.
Assay [2] in a line: inhibitors of mutant huntingtin aggregation, primary screen, imaging, exon1htt(103Q)mCFP cells, high-content imaging (AID 483;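 active = visual image review flags a hit and inhibition of aggregation exceeds 20%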;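 also: compound exposure lasted 3 days before fixation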;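 as to nuclei count: percent of the per-plate median nuclei count of sample wells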). The note with it: exon1htt(103Q)mCFP cell line, aggregate imaging, at 2 µM; inhibition of aggregation: stronger effect = higher value; nuclei count: measured here: cell count, toxicity.
The nature of assay [3]: inhibitors of E-selectin induction by TNFa, primary screen, imaging, HUVEC, immunofluorescence, MLSMR starter and 10KST1 sets (AID 487).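 As to inhibition: signal is fraction of cell area covered by stained E-selectin grains.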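 As to nuclei count: 100% = median nuclei count of all wells on the same plate.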 The note with it: HUVEC TNFalpha-induced E-selectin immunofluorescence imaging, at 2 µM; inhibition: stronger effect = higher value; nuclei count: measured here: cell number, toxicity.
The target in assay [4] is Voltage-gated potassium channel subunit beta-2 (Rattus norvegicus) (UniProt P62483). As to the kind of experiment: KvBeta enzyme negative modulators, primary screen, biochemical, NADPH fluorescence (AID 622;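 active = fluorescence slope higher than the sample average by over 3 SD, cut at about -0.22 in these data, passing the limit was not always enough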;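 also: slope of raw intensity against log time taken from 70 to 1610 s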). The note with it: recombinant KvBeta, 4-cyanobenzaldehyde reduction, at 10 µM, stronger effect = higher value.
Sequence of Voltage-gated potassium channel subunit beta-2 (Rattus norvegicus) (P62483 whole entry, looked up): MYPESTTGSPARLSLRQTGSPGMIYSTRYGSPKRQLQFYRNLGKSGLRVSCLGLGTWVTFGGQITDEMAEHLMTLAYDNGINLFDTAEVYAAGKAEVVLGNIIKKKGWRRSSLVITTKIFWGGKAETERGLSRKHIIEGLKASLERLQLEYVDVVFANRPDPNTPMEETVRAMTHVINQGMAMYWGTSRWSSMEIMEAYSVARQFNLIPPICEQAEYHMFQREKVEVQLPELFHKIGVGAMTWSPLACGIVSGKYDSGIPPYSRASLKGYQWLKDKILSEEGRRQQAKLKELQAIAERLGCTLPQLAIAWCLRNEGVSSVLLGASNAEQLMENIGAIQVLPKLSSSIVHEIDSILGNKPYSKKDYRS
Assay [5] has the same target. As to the kind of experiment: KvBeta positive modulators, primary screen, biochemical, NADPH fluorescence (AID 623;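 active = NADPH fluorescence slope more negative than the mean of all samples by about 3 SD, 99.7% confidence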;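 also: fluorescence intensity change per second fitted from 20 to 320 s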). The note with it: Recombinant KvBeta, NADPH fluorescence decrease slope, 10 min; at 10 µM; stronger effect = lower value.
Assay [6] deals with Alpha-2C adrenergic receptor (Homo sapiens) (UniProt P18825). Put plainly: modulators of alpha2C/GIRK thallium flux, primary screen, cell-based, HEK293 alpha2C/GIRK1/2 (AID 624;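 active = fluorescence slope after compound addition differing from the mean of all screened samples at 99.7% confidence, in either direction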;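 also: slope of fluorescence ratio to pre-addition baseline per second over 15 to 24 s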). The note with it: thallium flux BTC fluorescence, at 10 µM, actives lie on both sides.
Sequence of Alpha-2C adrenergic receptor (Homo sapiens) (P18825 whole entry, looked up): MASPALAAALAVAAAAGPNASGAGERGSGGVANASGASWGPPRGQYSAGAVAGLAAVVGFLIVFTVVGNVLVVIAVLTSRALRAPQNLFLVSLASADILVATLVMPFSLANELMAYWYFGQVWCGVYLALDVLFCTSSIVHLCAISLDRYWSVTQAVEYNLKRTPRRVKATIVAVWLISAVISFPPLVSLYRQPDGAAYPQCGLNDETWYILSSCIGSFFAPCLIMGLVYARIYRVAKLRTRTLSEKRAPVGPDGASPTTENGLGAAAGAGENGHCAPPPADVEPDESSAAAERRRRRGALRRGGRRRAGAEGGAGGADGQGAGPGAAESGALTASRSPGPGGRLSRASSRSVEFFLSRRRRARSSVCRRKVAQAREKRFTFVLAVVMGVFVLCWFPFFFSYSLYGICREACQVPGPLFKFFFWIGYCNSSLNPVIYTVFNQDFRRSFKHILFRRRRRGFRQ
Assay [7] can be described thus: inhibitors of Sendai virus-induced IRF3 signaling, primary screen, TLR/RLR signaling modifier project, cell-based, Sendai virus stimulus, luciferase, 10K MLSCN set (AID 602276;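 active = inhibition at or above 50% at 10 µM; inactive = inhibition below 50%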;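 also: firefly luciferase from ISG56 promoter only with Renilla not read in this screen; 0% = Sendai virus plus DMSO and 100% = medium plus DMSO without virus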). The settings on record: HEK293 RL24 IRF3 luciferase reporter, at 10 µM, stronger effect = higher value. (Reporter assays use an easily measured gene product as a stand-in for the process of interest.)

Assay [8] can be described thus: inhibitors of poly I:C-induced TLR3 signaling, primary screen, cell-based, poly I:C stimulus, luciferase, 10K MLSCN set (AID 602277;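 active = inhibition of the reporter signal at or above 50%; inactive = inhibition below 50%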). The settings on record: HEK293-TLR3 RL24 IRF3 luciferase reporter, at 10 µM, stronger effect = higher value.

Activity calls are given as the source filed them.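 The calls were made as follows, unless noted: active = visually confirmed hit in the image check and inhibition above 20%; inconclusive = visually confirmed hit but inhibition not above 20%; inactive = no visual hit in the image check.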

This note sets out measurements from PubChem BioAssay.

On to `Cc1cc(OCC(=O)N2CCOCC2)cc2oc(=O)c3ccccc3c12`, for which the cell count in assay [1] stood at 352. The inhibition (in general, the drop in the measured response relative to a control, in per cent) in assay [1] was 6.7% (inactive); in assay [3] it was 3.4% (inactive); in assay [7], -4.13% (inactive); in assay [8], -8.03% (inactive). The inhibition of aggregation in assay [2] is -9.5% (inactive). The nuclei count amounted to 90.7% in assay [2] and 124% in assay [3]. In addition, the fluorescence slope in assay [4] was -0.329 (inactive). Moreover, the NADPH fluorescence slope in assay [5] was 2.7e-05 (inactive). In assay [6], the slope is 0.00625 (inactive).
With `O=C(Cn1c(NCCO)nc2ccccc21)c1ccccc1`, in assay [1], the cell count turned out to be 513. The inhibition in assay [1] is 4.9% (inactive); in assay [3] it was -58.5% (inactive); in assay [7], 9.81% (inactive); in assay [8] it was 29.4% (inactive). For the same compound, the inhibition of aggregation in assay [2] is 18.2% (inactive). In addition, the nuclei count in assay [2] was determined as 106%; in assay [3] it was 115%. Moreover, the fluorescence slope in assay [4] was -0.58 (inactive). In addition, the NADPH fluorescence slope in assay [5] is -1.8e-05 (inactive). Further, in assay [6], the slope was 0.00599 (inactive).
On to `CCCn1c(SCC(=O)NC(C)(C)C)nnc1C(C)C`, for which the cell count in assay [1] came to 603. Further, the inhibition was -6.3% (inactive) in assay [1], 19.4% (inactive) in assay [3], 13% (inactive) in assay [7] and 23.2% (inactive) in assay [8]. Besides, the inhibition of aggregation in assay [2] is 6.5% (inactive). In addition, the nuclei count came to 102% in assay [2] and 99.9% in assay [3]. Moreover, in assay [4], the fluorescence slope was -0.537 (inactive). In addition, the NADPH fluorescence slope in assay [5] was -0.000121 (inactive). The slope in assay [6] was 0.00641 (inactive).
For `C/C(=C\C(=O)c1ccc(F)cc1)Nc1ccc(N2CCOCC2)cc1`, in assay [1], the cell count is 412. Besides, the inhibition in assay [1] was -7.9% (inactive); in assay [3], -1.4% (inactive); in assay [7] it was -13.9% (inactive); in assay [8], -43.6% (inactive). Further, the inhibition of aggregation in assay [2] was 20.9% (inactive). The nuclei count in assay [2] was found to be 86.5%; in assay [3], 99.6%. For the same compound, the fluorescence slope in assay [4] was -0.532 (inactive). Also, the NADPH fluorescence slope in assay [5] was 3.5e-06 (inactive). Besides, the slope in assay [6] was 0.00495 (inactive).
`O=C(COC(=O)c1cc(S(=O)(=O)N2CCOCC2)cs1)c1ccccc1`: the cell count in assay [1] stood at 692. In addition, the inhibition in assay [1] was -5.5% (inactive); in assay [3], -88.5% (inactive); in assay [7], 11.5% (inactive); in assay [8] it was 29.5% (inactive). Moreover, the inhibition of aggregation in assay [2] was -9.6% (inactive). In addition, the figures for the nuclei count in assay [2] and in assay [3] were 103% and 114%, respectively. Besides, the fluorescence slope in assay [4] was -0.485 (inactive). The NADPH fluorescence slope in assay [5] is -5.8e-05 (inactive). The slope in assay [6] is 0.00656 (inactive).
As for `O=C(Cn1ncc2c(=O)oc3ccccc3c21)Nc1nc2ccccc2s1`, the cell count in assay [1] was determined as 313. Moreover, the inhibition is -0.7% (inactive) in assay [1], -282% (inactive) in assay [3], 15.6% (inactive) in assay [7] and 17% (inactive) in assay [8]. Moreover, in assay [2], the inhibition of aggregation is 1.3% (inactive). Further, the nuclei count was 96.3% in assay [2] and 90.7% in assay [3]. Also, the fluorescence slope in assay [4] was -0.537 (inactive). Further, the NADPH fluorescence slope in assay [5] was -8.1e-05 (inactive). Moreover, the slope in assay [6] was 0.00615 (inactive).
`N#CC1=C(N)N(c2ccccc2)C(c2ccco2)C1(C#N)C#N` (centres undefined): the cell count in assay [1] amounted to 322. Besides, the inhibition is 2% (inactive) in assay [1], 3.9% (inactive) in assay [3], 1.35% (inactive) in assay [7] and 9.78% (inactive) in assay [8]. Also, the inhibition of aggregation in assay [2] was -3.9% (inactive). In addition, the nuclei count came to 103% in assay [2] and 107% in assay [3]. In addition, the fluorescence slope in assay [4] is -0.427 (inactive). The NADPH fluorescence slope in assay [5] was -1.7e-05 (inactive). Besides, the slope in assay [6] is 0.00559 (inactive).
Take `C=CCOC(=O)C1=C(C)NC(=O)NC1c1cn(-c2ccccc2)nc1-c1cccs1` (centres undefined): in assay [1], the cell count was 663. Also, the inhibition is -18.8% (inactive) in assay [1], -7.6% (inactive) in assay [3], 14.3% (inactive) in assay [7] and 14.3% (inactive) in assay [8]. In addition, the inhibition of aggregation in assay [2] was 13.7% (inactive). Further, the nuclei count in assay [2] came out at 87.3%; in assay [3], 110%. For the same compound, in assay [4], the fluorescence slope is -0.332 (inactive). The NADPH fluorescence slope in assay [5] was -5.4e-05 (inactive). Besides, the slope in assay [6] was 0.00533 (inactive).
On to `Nc1c(N2CCCCC2)c(=O)[nH]c(=O)n1-c1ccccc1`, for which, in assay [1], the cell count came to 751. In addition, the inhibition in assay [1] was 2.4% (inactive); in assay [3], -0.1% (inactive); in assay [7] it was -4.05% (inactive); in assay [8] it was -5.22% (inactive). Also, the inhibition of aggregation in assay [2] was 3% (inactive). The figures for the nuclei count in assay [2] and in assay [3] were 106% and 109%, respectively. Also, the fluorescence slope in assay [4] was -0.456 (inactive). In assay [5], the NADPH fluorescence slope is 4.1e-05 (inactive). Besides, the slope in assay [6] was 0.00376 (inactive).
`Fc1cccc2sc(Nc3nnc(-c4ccco4)o3)nc12`: the cell count in assay [1] is 404. Moreover, the inhibition is -3.6% (inactive) in assay [1], -0.9% (inactive) in assay [3], -39.7% (inactive) in assay [7] and -83% (inactive) in assay [8]. Moreover, the inhibition of aggregation in assay [2] was 2.5% (inactive). In addition, the nuclei count in assay [2] came to 109%; in assay [3], 94.5%. Further, in assay [4], the fluorescence slope is -0.501 (inactive). The NADPH fluorescence slope in assay [5] is -4.9e-05 (inactive). For the same compound, in assay [6], the slope was 0.0148 (active).
For `O=C(CS(=O)(=O)c1cn(Cc2ccc(Cl)cc2)c2ccccc12)N1CCOCC1`, the cell count in assay [1] was 531. Also, the inhibition was 4.3% (inactive) in assay [1], -8.5% (inactive) in assay [3], 5.23% (inactive) in assay [7] and 17.5% (inactive) in assay [8]. Besides, in assay [2], the inhibition of aggregation was 37.8% (inactive). Moreover, the nuclei count in assay [2] was determined as 91.1%; in assay [3], 110%. Besides, the fluorescence slope in assay [4] is -0.504 (inactive). The NADPH fluorescence slope in assay [5] was 7.7e-07 (inactive). In assay [6], the slope was 0.00671 (inactive).
As for `CCCN(CCC)CCCNS(=O)(=O)c1ccc2c(c1)oc(=O)n2C`, the cell count in assay [1] was found to be 377. Moreover, the inhibition in assay [1] was -2.4% (inactive); in assay [3], -61.9% (inactive); in assay [7] it was 16.6% (inactive); in assay [8], 23% (inactive). The inhibition of aggregation in assay [2] is 6.1% (inactive). Besides, the nuclei count came out at 102% in assay [2] and 112% in assay [3]. For the same compound, in assay [4], the fluorescence slope was -0.432 (inactive). Also, in assay [5], the NADPH fluorescence slope is -9.3e-05 (inactive). Further, the slope in assay [6] was 0.00475 (inactive).
Take `Cn1c(=O)c2c(nc(SCC(=O)N3CCCc4ccccc43)n2C)n(C)c1=O`: in assay [1], the cell count was determined as 354. Moreover, the inhibition was -5.7% (inactive) in assay [1], -139% (inactive) in assay [3], -0.111% (inactive) in assay [7] and -6.19% (inactive) in assay [8]. Besides, the inhibition of aggregation in assay [2] was -9.7% (inactive). The nuclei count in assay [2] came to 45.1%; in assay [3] it was 115%. The fluorescence slope in assay [4] was -0.361 (inactive). Besides, the NADPH fluorescence slope in assay [5] was -7.1e-05 (inactive). Further, the slope in assay [6] is 0.00482 (inactive).
As to `CCCCc1nc2ccccc2n2cc3c(=O)n(C)c(=O)n(C)c3c12`, the cell count in assay [1] came out at 877. The inhibition in assay [1] was 5.2% (inactive); in assay [3], -48.7% (inactive); in assay [7], 14.3% (inactive); in assay [8], 28.9% (inactive). Moreover, in assay [2], the inhibition of aggregation is -29.8% (inactive). The nuclei count was determined as 81.2% in assay [2] and 104% in assay [3]. Also, in assay [4], the fluorescence slope is -0.524 (inactive). Moreover, the NADPH fluorescence slope in assay [5] is -1.7e-05 (inactive). Moreover, the slope in assay [6] is 0.00741 (inactive).
